Source: PubChem (National Center for Advancing Translational Sciences (NCATS))
LASV entry inh: blocks Lassa virus binding to or entry into cells; Lassa virus pseudotype entry inhibition, cell reporter; Potency, µM (doses to about 37.9 µM), for inactives: at the highest dose activity change, negative = inhibition, actives largely listed as inhibitors; 300,000 compounds, 1.2% hits; AID 540256; calls by dose curve; tested in HEK293 cells; also: potency is read from the fitted curve at half-maximal effect; nearly all actives have a fitted effect of over 50% in size
FMDV antiviral: foot and mouth disease virus antiviral activity; 410,000 compounds, 1.2% hits; FMDV antiviral cell-based qHTS; Potency, µM (highest dose often 57.9 µM), without a hit: at the highest dose activity change, negative = inhibition, actives largely listed as inhibitors; AID 1159524; calls by dose curve; tested in HEK293T cells; also: read-out not given here; potency is read from the fitted curve at half-maximal effect; nearly all actives have a fitted effect of over 45% in size
Marburg entry inh: inhibitors of Marburg virus binding or cell entry. Marburg virus pseudotyped entry inhibition, cell reporter. Potency, µM (top dose mostly 37.8 µM), inactives show at the highest dose activity change, negative = inhibition, actives largely listed as inhibitors. 300,000 compounds, 1.8% hits; calls by dose curve; tested in HEK293 cells; also: potency is read from the fitted curve at half-maximal effect
HCMV inh: blocks human cytomegalovirus replication | activity change, negative = inhibition, % at 57.5 µM | HFF cells, HCMV-luciferase reporter, 72 h; stronger effect = lower value | 410,000 compounds, 4.5% hits | AID 1259415; in the data active = activity change below about -60%; inconclusive = no clear call, values can overlap the other calls; inactive = above about -39%
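Cell-based, HFFs, 1000 cells/well, 16 h 37C; cpds in DMSO + HCMV-luc, MOI 1 PFU/cell; 72 h 37C; OneGlo luminescence after 5 min RT; norm. to buffer vs Salinomycin 10uM.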
The depositor's hits bear a star; ? = inconclusive; nt = no result shown; [ ] = dose if it differs, or a comment. Sampled rows, rich in hits. Any-hit rate of the full collection: about 6.2%. % is scaled to controls: 0 for no effect and ±100 for the full control effect.

SMILES | LASV entry inh | FMDV antiviral | Marburg entry inh | HCMV inh
O=C(Oc1ccc2ccccc2c1Br)N1CCCCCC1 | 3.26µM* | 0.0% | 1.16µM* | -82.1*
C=CCn1c(O)c(N=NC(=S)Nc2ccc(OC)cc2)c2ccccc21 | ? | -13.5% | ? | -71.6*
Oc1c(CN2CCOCC2)cc(COCc2ccccc2)c2cccnc12 | ? | -5.9% | ? | -95.2*
CCCNC(=O)/C=C/c1ccc(S(=O)(=O)Nc2ccccc2OC)cc1 | 5.01µM* | -16.1% | ? | -37.3
O=[N+]([O-])c1ccc(-c2cn3ccccc3n2)cc1 | nt | 9.7% | nt | -64.7*
Clc1nssc1=Nc1ccc(Br)cc1 | 6.2% | ? | -14.6% | ?
COc1ccccc1C1CC(=O)Nc2cc(C)c(C)cc21 (configuration not stated) | ? | -13.4% | ? | -5.4
Cc1c(C)c2c(OCC(=O)NCC(C)C)cc3c(c2oc1=O)CCC(C)(C)O3 | nt | 17.8µM* | nt | 4.8
CC(C)(C)C(=O)NC(=S)Nc1cc(C(=O)O)ccc1Cl | 14.0% | 4.5% | ? | -60.8*
COc1cc2c(cc1Nc1nc(Nc3ccsc3C(N)=O)c3cc[nH]c3n1)N(C(=O)CN(C)C)CCC2(C)C | 0.499µM* | nt | nt | nt
C=CCN=c1scc(-c2ccc3c(c2)NC(=O)CO3)n1/N=C(\C)c1ccccn1 | ? | 17.8µM* | ? | -95.0*
CCOC(=O)c1cnc2ccc(OC)cc2c1NCc1ccccc1 | 25.3% | -6.8% | ? | -16.2
CC(C)c1ccc(NC(=S)N2CCN(Cc3ccccc3)CC2)cc1 | nt | 58.8% | nt | -39.9
Cc1ccc2nc(-c3ccc(NC(=O)COC(=O)c4ccc([N+](=O)[O-])o4)cc3)sc2c1 | 7.08µM* | -63.4% | 3.98µM* | ?
CCCN1CCN(CCCNC(=O)c2ccc3c(Cl)c4c(nc3c2)CCCC4)CC1 | nt | -24.8% | nt | 0.0
O=NN1CCCC1c1cccnc1 (configuration not stated) | nt | -8.5% | nt | nt
Cc1nn(-c2nccs2)c2c1C(=O)CC(C)(C)C2Br (configuration not stated) | nt | 7.9% | nt | -70.1*
O=C(Nc1ccc(F)cc1)Nc1ccc(N2CCCC2)c(S(=O)(=O)Nc2ccccc2Cl)c1 | 7.31µM* | -21.6% | 7.94µM* | -99.6*
CCCc1cc(NCCCN2CCOCC2)n2c(nc3ccccc32)c1C#N | -1.0% | -25.7% | -9.8% | -60.1*
Cc1cccc(/C(N)=N/OC(=O)N2CCOCC2)c1 | 16.4µM* | nt | 23.1µM* | -74.0*
COc1ccccc1N1CCN(c2ccc(-c3ccccc3)nn2)CC1 | 3.55µM* | -60.5% | 1.58µM* | -95.6*
CN(CCc1ccccn1)C1CC(=O)N(c2ccc(Cl)cc2)C1=O (configuration not stated) | -3.9% | 0.0% | ? | 37.7
CC(=O)Nc1ccc(NC(=O)COC(=O)CCNS(=O)(=O)c2c(Cl)cccc2Cl)cc1 | 29.0% | -17.8% | 13.4% | -8.3
CCOc1ccc(NC(=O)CSc2nc3ccsc3c(=O)n2CC)cc1 | -1.5%[46.1 µM] | -17.7% | nt | ?
C=CCN(c1ccccc1OC)S(=O)(=O)c1cccc(C(=O)OCC(=O)c2c[nH]c3ccccc23)c1 | 9.2µM* | ? | ? | -34.8
SMILES | LASV entry inh | FMDV antiviral | Marburg entry inh | HCMV inh
Oc1cc(-c2cccnc2)cc2cccnc12 | nt | -17.8% | nt | -93.9*
CCOC(=O)c1c(-c2ccccc2)csc1NC(=O)CSc1nncs1 | ? | ? | ? | 0.3
CC(C)(C)c1ccc(/C=N/NC(=O)Cc2c[nH]c3ccccc23)cc1 | ? | -10.3% | 14.6µM* | 51.8
CC1CCN(C(=O)C2CCCN(S(C)(=O)=O)C2)CC1 (configuration not stated) | 2.5% | nt | 3.5% | 8.9
COc1ccc(C(c2c(NC(=O)c3ccco3)sc(C)c2C)N2CCOCC2)cc1OC (configuration not stated) | nt | -24.0% | nt | -16.5
O=C(COc1ccc(C(=S)N2CCOCC2)cc1)N1CCOCC1 | 2.6% | -4.8% | ? | 90.8
Cc1ccc(Cl)cc1NC(=O)CSc1nc(C)c(C)c(C)c1C#N | -2.6%[46.1 µM] | -26.0% | -33.6%[46.1 µM] | -84.6*
CC(C)Sc1ncc(Cl)c(C(=O)Nc2ccc(S(=O)(=O)Nc3ncccn3)cc2)n1 | 18.3%[46.1 µM] | -6.5% | -5.1%[46.1 µM] | 7.8
O=C1c2cccc3c([N+](=O)[O-])ccc(c23)C(=O)N1c1ccc(Cl)cn1 | ? | 25.1µM* | ? | -105.1*
CC(C)c1ccc(C2C3=C(COC3=O)Nc3cc4c(cc32)OCO4)cc1 (configuration not stated) | ? | 4.6% | ? | -88.3*
COc1ccc2cc(C#N)c(SCC(=O)N3CC(=O)Nc4ccccc43)nc2c1 | nt | -13.6% | nt | nt
CN1C(=O)c2ccccc2Sc2ccc(NC(=O)COc3ccccc3)cc21 | ? | -22.6% | nt | -63.5*
O=C(N/N=C\c1cccc(F)c1)c1ccc(-c2ccccc2)cc1 | -1.8%[46.1 µM] | 27.1% | 0.2%[46.1 µM] | -33.4
COc1ccc(C2C=C(c3ccc(Cl)cc3)Nc3nc(-c4ccc(Cl)cc4)nn32)cc1 (configuration not stated) | ? | ? | ? | -100.8*
COc1ccc(-c2cc3c(=O)n(CC(=O)Nc4ccc(C(C)=O)cc4)ncn3n2)cc1 | nt | 39.5% | nt | 0.0
CCOc1cccc(/C=C/c2ccc3cccc(O)c3n2)c1OC | ? | -16.4% | ? | -92.5*
CCCCCn1ccc(=O)c2c(C(F)(F)F)nccc21 | ? | ? | ? | -66.2*
CC(C)C[C@H](NC(=O)c1nc[nH]c1C(=O)NCC(=O)OC(C)(C)C)C(=O)OCc1ccccc1 | nt | -25.6% | nt | 40.1
Cc1nc(N(C)Cc2ccccc2)c2c(C)c(C)sc2n1 | 0.5% | -5.6% | 0.9%[46.1 µM] | -4.4
Cc1ccc(S(=O)(=O)NC(CC(C)C)C(=O)N2CCOCCOCCOCCOCC2)cc1 (configuration not stated) | 5.2% | 1.1% | ? | -2.6
Cc1ccc(-n2ncc3c(Nc4cccc(C(F)(F)F)c4)ncnc32)cc1C | ? | -5.4% | nt | -64.8*
CC1CCCN(C(=O)c2cc3ccc4cccnc4c3[nH]2)C1 (configuration not stated) | -14.2%[46.1 µM] | 14.1µM* | nt | -81.0*
CCOc1ccc(Br)cc1S(=O)(=O)Nc1cccc(S(=O)(=O)NC2=NCCC2)c1 | nt | 33.7% | nt | -6.2
Cc1c(C(=O)c2ccc(F)cc2)c2ccccn2c1CCc1ccccn1 | 8.3%[46.1 µM] | 39.8µM* | ? | -15.6
Nc1[nH]c(C(=O)c2ccccc2)c(-c2ccc(Cl)cc2)c1C(=O)NCc1ccco1 | nt | -0.5% | nt | 9.8
Fc1ccc(NC(=S)NCCc2ccc(Cl)cc2)cc1 | 20.2% | 27.0% | ? | -68.8*
